Source: PubChem BioAssay (NCI)
This is part of a sample that, as a whole, favours compounds with a hit. Of some 79,000 tested, about 15% had one in any assay. Calls of active or inactive are those of the source. Cut-off read from the data, not from the text of the source: active = growth inhibition above about 70%; inactive = the rest.

Columns and labels:
[1] = NCI Yeast Anticancer Drug Screen. Data for the wt2 strain (AID 169);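 note: 0% = growth of vehicle-treated yeast cultures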; settings: S. cerevisiae wt2 strain growth inhibition, stronger effect = higher value
Method in brief: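 Read-out: growth inhibition versus vehicle-treated control cultures after compound exposure of the yeast strain.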

[2] = NCI Yeast Anticancer Drug Screen. Data for the mlh1 strain (AID 171);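 note: 0% = growth of vehicle-treated control cultures of the same strain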; settings: S. cerevisiae mlh1 strain growth inhibition, stronger effect = higher value
Method in brief: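 Read-out: growth inhibition versus vehicle controls. Strain: engineered yeast with a defined DNA repair or cell cycle defect, compound-treated.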

[3] = NCI Yeast Anticancer Drug Screen. Data for the sgs1 strain (AID 173);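 note: 0% = growth of vehicle-only control cultures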; settings: S. cerevisiae sgs1 mutant, stronger effect = higher value
Method in brief: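 Read-out: yeast growth inhibition relative to vehicle controls, following compound exposure of a strain with a defined DNA repair/cell cycle alteration.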

[4] = NCI Yeast Anticancer Drug Screen. Data for the rad18 strain (AID 177); settings: S. cerevisiae rad18 mutant growth inhibition, stronger effect = higher value
Method in brief: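 Readout: growth inhibition vs vehicle controls. Cells: genetically altered yeast strain, DNA repair defect.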

[5] = NCI Yeast Anticancer Drug Screen. Data for the rad52 strain (AID 147);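 note: 0% = growth of vehicle-treated control cultures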; settings: S. cerevisiae rad52 mutant growth inhibition, stronger effect = higher value
Method in brief: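 Read-out: growth inhibition versus vehicle-treated controls. Cells were a DNA repair-deficient yeast strain treated with compounds.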

[6] = NCI Yeast Anticancer Drug Screen. Data for the wt1 strain (AID 149);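 note: 0% = growth of vehicle-treated wt1 cultures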; settings: S. cerevisiae wt1 strain (SPY 50644) growth inhibition, stronger effect = higher value
Method in brief: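 Measured: growth of wt1 yeast under compound versus vehicle treatment, reported as inhibition.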

[7] = NCI Yeast Anticancer Drug Screen. Data for the rad50EPP+ strain (AID 151);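 note: 0% = growth of vehicle-treated control cultures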; settings: S. cerevisiae rad50 mutant strain, stronger effect = higher value
Method in brief: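 Growth inhibition read against vehicle controls in rad50EPP+ yeast, a strain altered in DNA damage repair, after compound exposure.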

[8] = NCI Yeast Anticancer Drug Screen. Data for the mgt1 strain (AID 153); settings: S. cerevisiae mgt1 mutant growth inhibition, stronger effect = higher value
Method in brief: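 mgt1 yeast grown with test compound; read-out is growth inhibition versus vehicle-treated cultures.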

[9] = NCI Yeast Anticancer Drug Screen. Data for the rad50 strain (AID 155);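 note: 0% = growth of vehicle-only cultures of the same strain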; settings: S. cerevisiae rad50 strain growth inhibition, stronger effect = higher value
Method in brief: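 Growth of the mutant yeast was measured after compound exposure and referenced to vehicle-treated cultures.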

[10] = NCI Yeast Anticancer Drug Screen. Data for the mec2-1 strain (AID 157); settings: S. cerevisiae mec2-1 strain, stronger effect = higher value
Method in brief: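 Yeast mec2-1 mutant treated with compound. Readout: growth inhibition vs vehicle controls.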

[11] = NCI Yeast Anticancer Drug Screen. Data for the rad14 strain (AID 159);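 note: 0% = growth of vehicle-treated control cultures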; settings: S. cerevisiae rad14 strain growth inhibition, stronger effect = higher value
Method in brief: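 Here, inhibition of yeast growth was measured after compound exposure, using a strain with a genetic defect in DNA damage repair and vehicle-treated cultures as the reference.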

[12] = NCI Yeast Anticancer Drug Screen. Data for the sgs1 mgt1 strain (AID 161);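 note: 0% = growth of cultures given vehicle only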; settings: S. cerevisiae sgs1 mgt1 strain, stronger effect = higher value
Method in brief: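 Genetically altered yeast, compound exposure, growth inhibition relative to vehicle.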

[13] = NCI Yeast Anticancer Drug Screen. Data for the CLN2oe strain (AID 163);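 note: 0% = growth of vehicle-only control cultures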; settings: S. cerevisiae CLN2oe strain, stronger effect = higher value
Method in brief: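 Read-out: yeast growth inhibition, expressed relative to vehicle-only controls. The strain bears an engineered cell-cycle alteration.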

[14] = NCI Yeast Anticancer Drug Screen. Data for the cln2 rad14 strain (AID 165);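 note: 0% = growth equal to vehicle treated cultures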; settings: S. cerevisiae cln2 rad14 strain, stronger effect = higher value
Method in brief: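 cln2 rad14 yeast strain; compound exposure; growth inhibition read vs vehicle controls.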

[15] = NCI Yeast Anticancer Drug Screen. Data for the bub3 strain (AID 167); settings: S. cerevisiae bub3 mutant strain, stronger effect = higher value
Method in brief: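 Whole-cell yeast assay. The mutant strain was incubated with compounds, and growth inhibition was determined by comparison with vehicle-treated cells.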

[16] = NCI Yeast Anticancer Drug Screen. Data for the mlh1 rad18 strain (AID 175); settings: S. cerevisiae mlh1 rad18 strain growth inhibition, stronger effect = higher value
Method in brief: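 Yeast w/ defined DNA-repair lesions; compound exposure; growth vs vehicle controls → % inhibition.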

[17] = at 5.0 µM (retest, dose inferred, filed as 0.5)
[18] = at 50.0 µM (retest, dose inferred, filed as 5.0)

Measured: growth inhibition

Cn1cc(NC(=O)c2cc(NC(=O)CN=C(N)N)cn2C)cc1C(=O)NCCC(=N)N
active: [1]; at 33.0 µM 95% | [1]; at 100.0 µM 97% | [2]; at 33.0 µM 93% | [2]; at 100.0 µM 98% | [3]; at 33.0 µM 93% | [3]; at 100.0 µM 96% | [4]; at 33.0 µM 95% | [4]; at 100.0 µM 97%
inactive: [1]; at 1.2 µM 17% | [1]; at 3.7 µM 13% | [1]; at 11.0 µM 23% | [2]; at 1.2 µM -8% | [2]; at 3.7 µM -16% | [2]; at 11.0 µM -7% | [3]; at 1.2 µM 4% | [3]; at 3.7 µM 6% | [3]; at 11.0 µM 17% | [4]; at 1.2 µM -4% | [4]; at 3.7 µM -18% | [4]; at 11.0 µM 14%

O=[N+]([O-])c1oc2ccc3ccccc3c2c1CCO
active: [5]; at 1.2 µM 89% | [5]; at 3.7 µM 94% | [5]; at 11.0 µM 97% | [5]; at 33.0 µM 98% | [5]; at 100.0 µM 98% | [6]; at 11.0 µM 75% | [6]; at 33.0 µM 97% | [6]; at 100.0 µM 98% | [7]; at 3.7 µM 84% | [7]; at 11.0 µM 95% | [7]; at 33.0 µM 97% | [7]; at 100.0 µM 98% | [8]; at 11.0 µM 85% | [8]; at 33.0 µM 98% | [8]; at 100.0 µM 99% | [9]; at 1.2 µM 83% | [9]; at 3.7 µM 90% | [9]; [17] 89% | [9]; at 11.0 µM 96% | [9]; at 33.0 µM 98% | [9]; [18] 99% | [9]; at 50.0 µM 99% | [9]; at 100.0 µM 98% | [10]; at 1.2 µM 79% | [10]; at 3.7 µM 92% | [10]; [17] 97% | [10]; at 11.0 µM 98% | [10]; at 33.0 µM 99% | [10]; [18] 99% | [10]; at 50.0 µM 98.2% | [10]; at 100.0 µM 99% | [11]; at 1.2 µM 94% | [11]; at 3.7 µM 97% | [11]; at 11.0 µM 98% | [11]; at 33.0 µM 99% | [11]; at 100.0 µM 99% | [12]; [17] 92% | [12]; [18] 98% | [12]; at 50.0 µM 99.3% | [13]; at 11.0 µM 87% | [13]; at 33.0 µM 97% | [13]; at 100.0 µM 99% | [14]; [17] 98% | [14]; [18] 99% | [14]; at 50.0 µM 98.5% | [15]; at 11.0 µM 78% | [15]; at 33.0 µM 98% | [15]; [18] 99% | [15]; at 50.0 µM 97.8% | [15]; at 100.0 µM 99% | [1]; at 11.0 µM 80% | [1]; at 33.0 µM 97% | [1]; at 100.0 µM 99% | [2]; at 11.0 µM 88% | [2]; at 33.0 µM 98% | [2]; at 100.0 µM 99% | [3]; at 1.2 µM 82% | [3]; at 3.7 µM 88% | [3]; at 11.0 µM 95% | [3]; at 33.0 µM 98% | [3]; at 100.0 µM 99% | [16]; [17] 95% | [16]; [18] 99% | [16]; at 50.0 µM 96.7% | [4]; at 1.2 µM 97% | [4]; at 3.7 µM 96% | [4]; at 11.0 µM 97% | [4]; at 33.0 µM 98% | [4]; at 100.0 µM 99%
inactive: [6]; at 1.2 µM 2% | [6]; at 3.7 µM 14% | [7]; at 1.2 µM 63% | [8]; at 1.2 µM 7% | [8]; at 3.7 µM 27% | [13]; at 1.2 µM 29% | [13]; at 3.7 µM 66% | [15]; at 1.2 µM -17% | [15]; at 3.7 µM -3% | [15]; [17] 14% | [1]; at 1.2 µM 5% | [1]; at 3.7 µM 19% | [2]; at 1.2 µM 10% | [2]; at 3.7 µM 44%
